Measured values reported in PubChem BioAssay (Tox21).
“And” between values parts separate entries of the source, which are not always exact repeats. Equal entries are not always repeated. Results filed as inconclusive are left out. The source made the active and inactive calls. Unless noted, calls follow the shape of the dose curve; as a rule, active = well fitted curve in the direction sought with a large enough effect in the repeat runs; inconclusive = weak or mixed curves; inactive = no such curve, though single readings can be large; an effect the other way counts as inactive or inconclusive.

Assays:
[1] = qHTS assay to identify small molecule antagonists of the glucocorticoid receptor (GR) signaling pathway - cell viability counter screen (AID 720693); also: nearly all actives have a fitted effect of over 55% in size
[2] = qHTS assay for identifying genotoxic compounds that show differential cytotoxicity against isogenic chicken DT40 cell lines with known DNA damage response pathways - wild type cell line (AID 743012); also: nearly all actives have a fitted effect of over 60% in size
Outline: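 Luminescent ATP viability signal (CellTiter-Glo, 30 min RT) recorded after wild type DT40 cells were incubated with compounds for 40 h at 37 C/5% CO2.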

[3] = qHTS assay for identifying genotoxic compounds that show differential cytotoxicity against isogenic chicken DT40 cell lines with known DNA damage response pathways - Rev3 mutant cell line (AID 743014); also: nearly all actives have a fitted effect of over 55% in size
[4] = qHTS assay for identifying genotoxic compounds that show differential cytotoxicity against isogenic chicken DT40 cell lines with known DNA damage response pathways - Rad54/Ku70 mutant cell line (AID 743015); also: nearly all actives have a fitted effect of over 60% in size
[5] = qHTS assay to identify small molecule antagonists of the androgen receptor (AR) signaling pathway - cell viability counter screen (AID 743033; also: nearly all actives have a fitted effect of over 45% in size)
[6] = qHTS assay to identify small molecule antagonists of the androgen receptor (AR) signaling pathway using the MDA cell line - cell viability counter screen (AID 743041; also: nearly all actives have a fitted effect of over 45% in size)
Outline: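 Viability read by CellTiter-Fluor fluorescence in the same wells as the antagonist screen, added after 15.5 h of a 16 h, 37C exposure. Human breast carcinoma MDA-kb2 AR-luc cells, compounds co-dosed with agonist R1881.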

[7] = qHTS assay to identify small molecule antagonists of the thyroid receptor (TR) signaling pathway - cell viability counter screen (AID 743064); also: nearly all actives have a fitted effect of over 50% in size
Outline: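 Rat GH3 pituitary tumor cells stably expressing two TR response elements driving luciferase were plated, rested 4 h, then dosed with library compounds and T3 (1 nM final). After 23.5 h at 37 °C, CellTiter-Fluor was added for 30 min and fluorescence recorded.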

[8] = qHTS assay to identify small molecule antagonists of the thyroid receptor (TR) signaling pathway (AID 743065); also: nearly all actives have a fitted effect of over 55% in size
Outline: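 Antagonism measured as loss of luciferase signal in GH3 cells stably carrying a TRE-luciferase reporter, co-treated with compound and T3 (1 nM final) for 23.5 h at 37 C. Viability was read in the same well by CellTiter-Fluor.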

[9] = test system: thyroid hormone receptor (rat, GH3 cells); assay: qHTS assay to identify small molecule agonists of the thyroid receptor (TR) signaling pathway (AID 743066; calls by dose curve; also: potency is read from the fitted curve at half-maximal effect)
[10] = target: Estrogen receptor (Homo sapiens) (UniProt P03372); assay: qHTS assay to identify small molecule antagonists of the estrogen receptor alpha (ER-alpha) signaling pathway (AID 743069; active = well fitted curve in the direction sought with a large enough effect in the signal ratio in the repeat runs, not every such curve was filed as active; the % refers to the signal ratio)
Outline: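 Antagonist mode: compounds in DMSO were co-added with 17beta-estradiol to ER-alpha-bla HEK293 cells (2% charcoal-stripped serum) and left 18 h at 37C. Reporter inhibition was measured as FRET fluorescence after 2 h LiveBLAzer substrate at room temperature.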

[11] = qHTS assay to identify small molecule antagonists of the estrogen receptor alpha (ER-alpha) signaling pathway - cell viability counter screen (AID 743074; calls by dose curve;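 also: HEK293 cells carrying ER-alpha-UAS-bla reporter stimulated with 17beta-estradiol; nearly all actives have a fitted effect of over 45% in size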)
[12] = target: Estrogen receptor (Homo sapiens) (UniProt P03372); assay: qHTS assay to identify small molecule agonists of the estrogen receptor alpha (ER-alpha) signaling pathway (AID 743075; calls by dose curve;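 also: HEK293 GripTite cells with ER-alpha and UAS-driven beta-lactamase reporter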)
[13] = target: Estrogen receptor (Homo sapiens) (UniProt P03372); assay: qHTS assay to identify small molecule agonists of the estrogen receptor alpha (ER-alpha) signaling pathway using the BG1 cell line (AID 743079); settings: BG1Luc4E2 cells, ERE-luciferase agonist, 22 h; also: nearly all actives have a fitted effect of over 20% in size; also: potency is read from the fitted curve at half-maximal effect
[14] = qHTS assay to identify small molecule antagonists of the estrogen receptor alpha (ER-alpha) signaling pathway using the BG1 cell line (AID 743080; calls by dose curve;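 also: BG1 cells stimulated with 17beta-estradiol alongside compound; nearly all actives have a fitted effect of over 25% in size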)
Outline: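 BG1Luc4E2, endogenous ER-alpha, 4xERE-luc; 5 d charcoal-stripped FBS, phenol red free; 24 h plating; cpd + 17beta-estradiol 21.5 h, 37 C/5% CO2; CellTiter-Fluor viability 30 min, then ONE-Glo luciferase 30 min RT.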

[15] = qHTS assay to identify small molecule antagonists of the estrogen receptor alpha (ER-alpha) signaling pathway using the BG1 cell line - cell viability counter screen (AID 743081);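 also: compound given together with 17beta-estradiol as the ER stimulus; nearly all actives have a fitted effect of over 45% in size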
Aromatase (Homo sapiens) = Aromatase (Homo sapiens) (UniProt P11511); assay: qHTS assay to identify aromatase inhibitors (AID 743083); also: nearly all actives have a fitted effect of over 55% in size
[16] = qHTS assay to identify aromatase inhibitors - cell viability counter screen (AID 743084)
[17] = target: Androgen receptor (Homo sapiens) (UniProt P10275); assay: qHTS assay to identify small molecule antagonists of the androgen receptor (AR) signaling pathway (AID 743035; active = well fitted inhibition curve with a large enough effect in the signal ratio in the repeat runs, not every such curve was filed as active; the % refers to the signal ratio)
Outline: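 Quantitative HTS of the Tox21 10K library used HEK293 AR-UAS-bla cells stimulated with R1881 alongside compound for 16 h at 37C, followed by beta-lactamase FRET detection (LiveBLAzer B/G, 2 h, RT).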

[18] = target: Androgen receptor (Homo sapiens) (UniProt P10275); assay: qHTS assay to identify small molecule agonists of the androgen receptor (AR) signaling pathway (AID 743036; active = well fitted activation curve with a large enough effect in the signal ratio in the repeat runs, with a control signal flat, not every such curve was filed as active; the % refers to the signal ratio)
Outline: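 Quantitative HTS of the Tox21 10K library in HEK293 cells bearing a stably integrated UAS-controlled beta-lactamase reporter. Compound exposure lasted 16 h at 37C. Reporter activity was detected by FRET substrate fluorescence after 2 h at room temperature.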

[19] = target: Androgen receptor (Homo sapiens) (UniProt P10275); assay: qHTS assay to identify small molecule agonists of the androgen receptor (AR) signaling pathway using the MDA cell line (AID 743040; also: nearly all actives have a fitted effect of over 20% in size)
Outline: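 Luciferase agonist assay: 16 h compound exposure at 37C without CO2 in MDA-kb2 AR-luc cells, whose MMTV promoter responds to both AR and GR. Luminescence measured after 30 min room-temperature incubation with ONE-Glo.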
% is scaled to controls: 0 for no effect and ±100 for the full control effect.

Sequence of Aromatase (Homo sapiens) (P11511 whole entry, looked up): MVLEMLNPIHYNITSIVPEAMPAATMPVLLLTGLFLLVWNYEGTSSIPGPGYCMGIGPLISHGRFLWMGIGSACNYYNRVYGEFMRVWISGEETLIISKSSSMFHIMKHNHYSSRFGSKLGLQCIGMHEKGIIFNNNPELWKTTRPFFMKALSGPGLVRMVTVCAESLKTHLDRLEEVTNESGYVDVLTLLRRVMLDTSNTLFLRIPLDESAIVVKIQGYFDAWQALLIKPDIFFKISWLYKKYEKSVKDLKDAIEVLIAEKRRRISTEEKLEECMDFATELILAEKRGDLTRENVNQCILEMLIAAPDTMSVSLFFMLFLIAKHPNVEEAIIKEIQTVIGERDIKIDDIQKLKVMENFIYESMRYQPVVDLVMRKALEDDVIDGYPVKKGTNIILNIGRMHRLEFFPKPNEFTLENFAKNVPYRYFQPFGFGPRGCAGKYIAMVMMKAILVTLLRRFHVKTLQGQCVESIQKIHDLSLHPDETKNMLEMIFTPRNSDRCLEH
Sequence of Estrogen receptor (Homo sapiens) (P03372 whole entry, looked up): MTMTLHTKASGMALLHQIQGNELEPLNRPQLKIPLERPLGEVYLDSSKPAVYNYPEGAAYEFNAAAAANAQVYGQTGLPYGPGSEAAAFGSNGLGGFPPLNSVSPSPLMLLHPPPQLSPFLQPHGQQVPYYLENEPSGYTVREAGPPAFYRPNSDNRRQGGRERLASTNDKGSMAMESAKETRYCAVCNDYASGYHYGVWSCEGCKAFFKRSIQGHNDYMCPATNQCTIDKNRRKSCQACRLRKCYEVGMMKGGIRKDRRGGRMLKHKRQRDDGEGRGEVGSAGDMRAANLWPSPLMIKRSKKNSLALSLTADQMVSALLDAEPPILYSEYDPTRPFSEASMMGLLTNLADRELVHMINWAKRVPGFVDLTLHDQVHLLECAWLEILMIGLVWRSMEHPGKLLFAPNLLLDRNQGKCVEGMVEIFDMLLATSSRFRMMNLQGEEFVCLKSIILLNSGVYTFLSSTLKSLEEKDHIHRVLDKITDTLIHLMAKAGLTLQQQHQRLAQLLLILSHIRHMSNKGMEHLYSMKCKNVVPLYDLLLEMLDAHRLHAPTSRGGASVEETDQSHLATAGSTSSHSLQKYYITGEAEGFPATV
Sequence of Androgen receptor (Homo sapiens) (P10275 whole entry, looked up): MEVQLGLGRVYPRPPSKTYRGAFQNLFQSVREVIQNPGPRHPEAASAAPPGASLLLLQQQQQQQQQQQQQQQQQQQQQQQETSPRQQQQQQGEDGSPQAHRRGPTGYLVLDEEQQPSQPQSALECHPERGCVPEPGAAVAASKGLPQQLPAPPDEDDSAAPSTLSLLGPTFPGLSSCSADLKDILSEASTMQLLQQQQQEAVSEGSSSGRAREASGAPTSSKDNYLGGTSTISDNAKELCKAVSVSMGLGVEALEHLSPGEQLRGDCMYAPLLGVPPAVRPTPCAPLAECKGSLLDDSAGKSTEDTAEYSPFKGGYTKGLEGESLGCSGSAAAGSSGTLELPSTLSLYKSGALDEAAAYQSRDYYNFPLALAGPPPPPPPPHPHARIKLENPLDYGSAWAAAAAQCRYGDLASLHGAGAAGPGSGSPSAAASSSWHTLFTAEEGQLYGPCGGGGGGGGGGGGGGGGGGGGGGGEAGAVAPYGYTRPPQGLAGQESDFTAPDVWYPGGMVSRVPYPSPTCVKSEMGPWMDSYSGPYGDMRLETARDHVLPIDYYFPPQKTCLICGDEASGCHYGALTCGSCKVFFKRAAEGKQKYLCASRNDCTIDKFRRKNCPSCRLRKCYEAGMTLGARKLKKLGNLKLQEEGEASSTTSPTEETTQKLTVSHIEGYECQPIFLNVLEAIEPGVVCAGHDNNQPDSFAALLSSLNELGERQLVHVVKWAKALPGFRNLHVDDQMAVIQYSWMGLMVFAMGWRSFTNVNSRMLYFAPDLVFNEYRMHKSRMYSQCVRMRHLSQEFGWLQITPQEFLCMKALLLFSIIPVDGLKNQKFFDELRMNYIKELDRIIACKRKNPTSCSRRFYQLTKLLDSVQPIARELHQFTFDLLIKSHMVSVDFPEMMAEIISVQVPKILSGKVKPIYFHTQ

CCCN1CCC[C@@H]2Cc3[nH]ncc3C[C@H]21
inactive: Potency [1] | Potency [2] | Potency [3] | Potency [4] | Potency [5] | Potency [6] | Potency [7] | Potency [8] | Potency [9] | Potency [10] | Potency [11] | Potency [12] | activation ([13]; at 70.3 µM (top of the series)) -4.44% | Potency [14] | Potency [15] | Potency (Aromatase (Homo sapiens)) | Potency [16]

CC(C)[N+](C)(CCC(C(N)=O)(c1ccccc1)c1ccccc1)C(C)C
inactive: Potency [1] | Potency [2] | Potency [3] | Potency [4] | Potency [5] | Potency [6] | Potency [7] | Potency [8] | Potency [9] | Potency [11] | Potency [12] | activation ([13]; at 32.5 µM (top of the series)) 1.94% | Potency [14] | Potency [15] | Potency (Aromatase (Homo sapiens)) | Potency [16]

C/C=C/CC#N
inactive: Potency [1] | Potency [2] | Potency [3] | Potency [4] | Potency [5] | Potency [6] | Potency [7] | Potency [8] | Potency [9] | Potency [10] | Potency [12] | Potency [14] | Potency [15] | Potency (Aromatase (Homo sapiens)) | Potency [16]

CCCCCCCC(=O)Cl
inactive: Potency [1] | Potency [2] | Potency [3] | Potency [4] | Potency [5] | Potency [6] | Potency [7] | Potency [8] | Potency [9] | Potency [10] | Potency [11] | Potency [12] | activation ([13]; at 95 µM (top of the series)) -1.47% | Potency [14] | Potency [15] | Potency (Aromatase (Homo sapiens)) | Potency [16]

CCC(C)(C#N)N=NC(C)(C#N)CC (configuration not stated)
inactive: Potency [1] | Potency [2] | Potency [3] | Potency [4] | Potency [5] | Potency [17] | outcome [18] | outcome [19] | Potency [6] | Potency [7] | Potency [8] | Potency [9] | Potency [11] | Potency [12] | activation ([13]; at 70.3 µM (top of the series)) -7.9% | Potency [14] | Potency [15] | Potency (Aromatase (Homo sapiens)) | Potency [16]

CCSC(=O)Cl
inactive: Potency [1] | Potency [2] | Potency [3] | Potency [4] | Potency [5] | Potency [17] | Potency [6] | Potency [7] | Potency [8] | Potency [9] | Potency [11] | Potency [12] | Potency [14] | Potency [15] | Potency (Aromatase (Homo sapiens)) | Potency [16]

S=C=S
inactive: Potency [1] | Potency [2] | Potency [3] | Potency [4] | Potency [5] | Potency [6] | Potency [7] | Potency [8] | Potency [9] | Potency [10] | Potency [11] | Potency [12] | activation ([13]; at 70.3 µM (top of the series)) -5.81% and -2.85% | Potency [14] | Potency [15] | Potency (Aromatase (Homo sapiens)) | Potency [16]

CC1NCCOC1c1ccccc1 (configuration not stated)
inactive: Potency [1] | Potency [2] | Potency [3] | Potency [4] | Potency [5] | Potency [6] | Potency [7] | Potency [8] | Potency [9] | Potency [10] | Potency [11] | Potency [12] | activation ([13]; at 70.3 µM (top of the series)) 12.2% | Potency [14] | Potency [15] | Potency (Aromatase (Homo sapiens)) | Potency [16]

CS(=O)(=O)Cl
inactive: Potency [1] | Potency [2] | Potency [3] | Potency [4] | Potency [5] | Potency [6] | Potency [7] | Potency [8] | Potency [9] | Potency [10] | Potency [11] | Potency [12] | activation ([13]; at 95 µM (top of the series)) 7.45% | Potency [14] | Potency [15] | Potency (Aromatase (Homo sapiens)) | Potency [16]

COC(=O)c1ccc(CBr)cc1
active: Potency [13] 6.94 µM
inactive: Potency [1] | Potency [2] | Potency [3] | Potency [4] | Potency [5] | Potency [17] | outcome [18] | outcome [19] | Potency [6] | Potency [7] | Potency [8] | Potency [9] | Potency [10] | Potency [12] | Potency [15] | Potency (Aromatase (Homo sapiens)) | Potency [16]

COc1cc(CCN)cc(OC)c1OC
inactive: Potency [1] | Potency [2] | Potency [3] | Potency [4] | Potency [5] | Potency [6] | Potency [7] | Potency [8] | Potency [9] | Potency [10] | Potency [11] | Potency [12] | activation ([13]; at 95 µM (top of the series)) -6.66% | Potency [14] | Potency [15] | Potency [16]

CCCN1CCC[C@@H]2Cc3nc(N)ncc3C[C@H]21
inactive: Potency [1] | Potency [2] | Potency [3] | Potency [4] | Potency [5] | Potency [6] | Potency [7] | Potency [8] | Potency [9] | Potency [10] | Potency [11] | Potency [12] | activation ([13]; at 70.3 µM (top of the series)) -11.9% | Potency [14] | Potency [15] | Potency (Aromatase (Homo sapiens)) | Potency [16]

Cc1ccc(-c2nc3ccc(C)cn3c2CC(=O)N(C)C)cc1
inactive: Potency [1] | Potency [2] | Potency [3] | Potency [4] | Potency [5] | Potency [6] | Potency [7] | Potency [8] | Potency [9] | Potency [11] | Potency [12] | activation ([13]; at 70.3 µM (top of the series)) 15.6% | Potency [14] | Potency [15] | Potency (Aromatase (Homo sapiens)) | Potency [16]

COC(=O)c1ccccc1CS(=O)(=O)NC(=O)Nc1nc(OC)cc(OC)n1
inactive: Potency [1] | Potency [2] | Potency [3] | Potency [4] | Potency [5] | Potency [6] | Potency [7] | Potency [8] | Potency [9] | Potency [10] | Potency [11] | Potency [12] | activation ([13]; at 70.3 µM (top of the series)) 1.94% | Potency [14] | Potency [15] | Potency (Aromatase (Homo sapiens)) | Potency [16]

N[C@@H](Cc1ccc(Oc2cc(I)c(O)c(I)c2)c(I)c1)C(=O)O
inactive: Potency [1] | Potency [2] | Potency [3] | Potency [4] | Potency [5] | Potency [6] | Potency [7] | Potency [8] | Potency [10] | Potency [11] | Potency [12] | activation ([13]; at 70.3 µM (top of the series)) -1.5% | Potency [14] | Potency [15] | Potency (Aromatase (Homo sapiens)) | Potency [16]
active: Potency [9] 168 nM
